Assay results reported in the supplement of paper PMC10515830.
Structures can show the parent of a compound that is named as a salt.

Experiments:
Conditions in all cases: 10 µM; exposure time 6 h
[1] = system: Danio rerio larvae (5 dpf); assay: difference in excitability vs DMSO (percentage points); higher = more excitable than DMSO
In short: (§1)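 Wild-type 5 dpf zebrafish larvae in 96-well plates were given 100 µL egg water containing library compound at 10 µM final for 6 h. After 3 h of exposure, plates at 28.5 ℃ were photographed every 6 s during a 3-h programme of moving lines and 100 ms, 400Hz tones. Z-LaP Tracker (a DeepLabCut model) quantified each behaviour, averaged over 48 larvae per compound. Values are the compound mean minus the DMSO-vehicle control, in percentage points.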

[2] = system: Danio rerio larvae (5 dpf); assay: difference in startle response vs DMSO (percentage points); higher = stronger startle than DMSO
In short: as §1

[3] = system: Danio rerio larvae (5 dpf); assay: difference in activity during first hour vs DMSO (percentage points); higher = more activity than DMSO
In short: as §1

[4] = system: Danio rerio larvae (5 dpf); assay: difference in habituation to acoustic stimuli vs DMSO (percentage points); higher = more habituation than DMSO
In short: as §1

[5] = system: Danio rerio larvae (5 dpf); assay: difference in combined optomotor response to red, green and blue moving lines vs DMSO (percentage points); higher = stronger optomotor response than DMSO
In short: as §1

Structure (SMILES) | difference in excitability [1] | difference in startle response [2] | difference in activity during first hour [3] | difference in habituation to acoustic stimuli [4] | difference [5]
COc1ccc(S(=O)(=O)Nc2ccccc2CN(C)C/C=C/c2ccc(Cl)cc2)cc1 [KN-92 (hydrochloride)] | 7.68 | -0.787 | -17.8 | -4.48 | -1.81
CC(C)OC(=O)C(C)(C)Oc1ccc(C(=O)c2ccc(Cl)cc2)cc1 [Fenofibrate] | 13.8 | -6.52 | 45.6 | -9.59 | -15.8
C=CC(=O)N1CCC[C@@H](n2nc(-c3ccc(Oc4ccccc4)cc3)c3c(N)ncnc32)C1 [Ibrutinib] | 14.1 | 0.877 | -6.73 | -6.76 | 9.38
CC(=O)OC(C)C[N+](C)(C)C (stereo not drawn) [Acetyl-β-methylcholine (chloride)] | 1.77 | 1.22 | 3.93 | 15 | 1.43
CCCCCCCCCC(=O)N[C@@H](Cc1c[nH]c2ccccc12)C(=O)N[C@H](CC(N)=O)C(=O)N[C@@H](CC(=O)O)C(=O)N[C@@H]1C(=O)NCC(=O)N[C@@H](CCCN)C(=O)N[C@@H](CC(=O)O)C(=O)N[C@H](C)C(=O)N[C@@H](CC(=O)O)C(=O)NCC(=O)N[C@H](CO)C(=O)N[C@@H]([C@H](C)CC(=O)O)C(=O)N[C@@H](CC(=O)c2ccccc2N)C(=O)O[C@@H]1C [Daptomycin] | 12 | 1.46 | 7.99 | -6.5 | 6.83
CCCCC[C@H](O)/C=C/[C@H]1[C@H](O)CC(=O)[C@@H]1CCCCCCC(=O)O [Prostaglandin E1] | 15.5 | -3.01 | -8.7 | -1.03 | 0.226
CCC(C)(C)C(=O)O[C@H]1C[C@@H](C)C=C2C=C[C@H](C)[C@H](CC[C@@H]3C[C@@H](O)CC(=O)O3)[C@H]21 [Simvastatin] | 6.26 | -2.42 | 9.76 | 1.77 | 2.53
CCOC(=O)[C@@](C)(N)Cc1ccc(O)c(O)c1 [Methyldopate] | 14.5 | 1.24 | -2.29 | -2.04 | -2.04
C=C1CC[C@H](O)C/C1=C/C=C1\CCC[C@]2(C)[C@@H]([C@H](C)CCCC(C)(C)O)CC[C@@H]12 [25-hydroxy Vitamin D3] | 4.23 | -8.24 | 8.17 | -5.95 | -5
CC(N)C12CC3CC(CC(C3)C1)C2 (stereo not given) [Rimantadine (hydrochloride)] | 3.64 | -0.673 | -3.58 | 3.17 | -3.34
C=C1/C(=C\C=C2/CCC[C@]3(C)[C@@H]([C@H](C)/C=C/[C@@H](O)C4CC4)CC[C@@H]23)C[C@@H](O)C[C@@H]1O [Calcipotriol (hydrate)] | 15.4 | -5.26 | 0.435 | -0.975 | 5.42
O=C(O)C1(C(=O)O)CCC1.[NH2-].[NH2-].[Pt+2] [Carboplatin] | -3.06 | -1.15 | -11.9 | 0.48 | -2.73
CC(c1cc2ccccc2s1)N(O)C(N)=O (stereo not given) [Zileuton] | 3.87 | -0.493 | -3.58 | -0.832 | 6
CC[C@H](C)C(=O)O[C@H]1C[C@H](O)C=C2C=C[C@H](C)[C@H](CC[C@@H](O)C[C@@H](O)CC(=O)O)[C@H]21 [Pravastatin (sodium salt)] | 1.5 | 5.8 | 9.55 | -2.28 | 1.82
CCCc1cc(=O)[nH]c(=S)[nH]1 [Propylthiouracil] | 7.08 | 1.86 | 3.37 | -0.81 | 1.84
CNC(=O)c1ccc(N2C(=S)N(c3cnc(C#N)c(C(F)(F)F)c3)C(=O)C23CCC3)cc1F | -1.56 | -1.13 | 6.27 | 0.499 | 11.9
CN(C/C=C/c1ccccc1)Cc1cccc2ccccc12 [Naftifine (hydrochloride)] | 11.1 | -5.96 | -7.66 | 1 | 7.26
CC1(C)S[C@@H]2[C@H](NC(=O)COc3ccccc3)C(=O)N2[C@H]1C(=O)O [Penicillin V (potassium salt)] | -4.2 | 2.03 | 11 | 4.18 | -1.93
CCc1c(C)[nH]c2c1C(=O)C(CN1CCOCC1)CC2 (stereo not given) [Molindone (hydrochloride)] | 4.99 | -3.27 | -7.67 | -1.62 | -2.83
CCOC(=O)C1=C[C@@H](OC(CC)CC)[C@H](NC(C)=O)[C@@H](N)C1 [Oseltamivir (phosphate)] | 1.51 | 3.38 | 8.28 | -5.42 | 3.62
COc1cc(Nc2ncc(F)c(Nc3ccc4c(n3)N(COP(=O)(O)O)C(=O)C(C)(C)O4)n2)cc(OC)c1OC [R788 (sodium salt)] | 4.23 | 4.11 | 7.65 | -1.65 | 2.43
CC(C)C[C@H](NC(=O)[C@H](CCc1ccccc1)NC(=O)CN1CCOCC1)C(=O)N[C@@H](Cc1ccccc1)C(=O)N[C@@H](CC(C)C)C(=O)[C@@]1(C)CO1 [Carfilzomib] | 5.53 | -0.402 | 4.53 | 2.38 | 4.24
Nc1nc(Cl)nc2c1ncn2[C@H]1C[C@H](O)[C@@H](CO)O1 [Cladribine] | -6.72 | -0.563 | -3.5 | -0.582 | 8.45

Structure (SMILES) | difference in excitability [1] | difference in startle response [2] | difference in activity during first hour [3] | difference in habituation to acoustic stimuli [4] | difference [5]
CC(C)n1c(/C=C/C(O)CC(O)CC(=O)O)c(-c2ccc(F)cc2)c2ccccc21 (stereo not given) [Fluvastatin (sodium salt hydrate)] | 11.5 | -2.51 | 4.55 | -1.22 | 3.05
Clc1ccc2c(c1)C(N1CCNCC1)=Nc1ccccc1O2 [Amoxapine] | 6.07 | -0.987 | 35.7 | -1.72 | 12.4
CC(=O)NC[C@H]1CN(c2ccc(N3CCOCC3)c(F)c2)C(=O)O1 [Linezolid] | -5.19 | 5.59 | -0.74 | 3.24 | 0.137
NC(=O)NO [Hydroxyurea] | -1.52 | 8.36 | 2.09 | 5.31 | 3.68
CC1=C(C(=O)O)N2C(=O)[C@@H](NC(=O)[C@H](N)c3ccccc3)[C@H]2SC1 [Cephalexin] | 6.31 | 7.97 | 2.55 | -0.572 | 3.98
Nc1ccc(O)c(C(=O)O)c1 [5-Aminosalicylic Acid] | 2.98 | 0.822 | 3.09 | 1.77 | -0.0944
CC1=NN(c2ccccc2)C(=O)C1 | 2.26 | -0.112 | -1.37 | -1.34 | 4.56
CCCSc1ccc2[nH]c(NC(=O)OC)nc2c1 [Albendazole] | 17.3 | 4.02 | 4.4 | 0.0113 | 3
Cc1ccc(C)c(OCCCC(C)(C)C(=O)O)c1 [Gemfibrozil] | 14.3 | -10.7 | -1.6 | -4.26 | 4.28
O=C1Nc2ccc(Cl)cc2[C@@](C#CC2CC2)(C(F)(F)F)O1 [Efavirenz] | 10.7 | -10.7 | -17.8 | -12.8 | -17.4
CCN(CC)C(=O)C1(c2ccccc2)CC1CN (stereo not given) [Milnacipran (hydrochloride)] | 16 | -4.41 | -15.2 | 1.78 | -3.7
C=CC(=O)Nc1cc(Nc2nccc(-c3cn(C)c4ccccc34)n2)c(OC)cc1N(C)CCN(C)C | 8.96 | -2.41 | -13.4 | -6.69 | 2.87
O=C(O)CCCCCCCC(=O)O [Azelaic Acid] | 1.68 | 4.07 | -2.89 | 4.6 | 6.08
Nc1nc2c(ncn2COCCO)c(=O)[nH]1 [Acyclovir] | 2.27 | 2.62 | -4.23 | 8.37 | -2.63
COc1ccc(CC2c3cc(OC)c(OC)cc3CC[N+]2(C)CCC(=O)OCCCCCOC(=O)CC[N+]2(C)CCc3cc(OC)c(OC)cc3C2Cc2ccc(OC)c(OC)c2)cc1OC (stereo not given) [Atracurium (besylate)] | 5.62 | -4.13 | -9.46 | -3.02 | -3.83
CO[C@H]1O[C@@H]2O[C@@]3(C)CC[C@H]4[C@H](C)CC[C@@H]([C@H]1C)[C@@]24OO3 [Artemether] | 17.2 | 3.03 | -1.53 | 3.23 | 7.61
CC(C)CCCCC(=O)N[C@@H](CCNCS(=O)(=O)O)C(=O)N[C@H](C(=O)N[C@@H](CCNCS(=O)(=O)O)C(=O)N[C@H]1CCNC(=O)[C@H]([C@@H](C)O)NC(=O)[C@H](CCNCS(=O)(=O)O)NC(=O)[C@H](CCNCS(=O)(=O)O)NC(=O)[C@H](CC(C)C)NC(=O)[C@@H](CC(C)C)NC(=O)[C@H](CCNCS(=O)(=O)O)NC1=O)[C@@H](C)O.CC[C@@H](C)CCCCC(=O)N[C@@H](CCNCS(=O)(=O)O)C(=O)N[C@H](C(=O)N[C@@H](CCNCS(=O)(=O)O)C(=O)N[C@H]1CCNC(=O)[C@H]([C@@H](C)O)NC(=O)[C@H](CCNCS(=O)(=O)O)NC(=O)[C@H](CCNCS(=O)(=O)O)NC(=O)[C@H](CC(C)C)NC(=O)[C@@H](CC(C)C)NC(=O)[C@H](CCNCS(=O)(=O)O)NC1=O)[C@@H](C)O [Colistin Methanesulfonate (sodium salt)] | 20.4 | -4.76 | 4.65 | 0.808 | -2.32
CN(C)C(=O)C(CCN1CCC(O)(c2ccc(Cl)cc2)CC1)(c1ccccc1)c1ccccc1 [Loperamide (hydrochloride)] | 20.6 | 4.43 | 29.3 | -9.2 | -2.52
CN1CCN(C2=Nc3ccccc3Oc3ccc(Cl)cc32)CC1 [Loxapine (succinate)] | 20.5 | -13.4 | 43.6 | -11 | -0.239
CN(C)c1cc(NC(=O)CNC(C)(C)C)c(O)c2c1C[C@H]1C[C@H]3[C@H](N(C)C)C(O)=C(C(N)=O)C(=O)[C@@]3(O)C(O)=C1C2=O [Tigecycline] | 18.8 | 1.45 | -22.5 | -5.95 | -3.12
CC12CC3CC(C)(C1)CC(N)(C3)C2 [Memantine (hydrochloride)] | 4.15 | -1.38 | 1.52 | 2.49 | 3.21
C[C@@H](O)[C@H]1C(=O)N2C(C(=O)O)=C(S[C@@H]3CN[C@H](C(=O)Nc4cccc(C(=O)O)c4)C3)[C@H](C)[C@H]12 [Ertapenem (sodium salt)] | 3.87 | 3.36 | 14.7 | 7.59 | 3.82
